Experimental findings from PubChem BioAssay are described below.

In experiment [1] the test system is Wnt5a (protein binding on small-molecule microarray). Nature of the experiment: Wnt5a binders on small-molecule microarray, primary screen, biophysical, 635/667 nm fluorescence (AID 1142).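 Note: fluorescence read at 667 nm with signal to noise per printed feature.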 As to conditions: 635 nm fluorescence, higher = more signal.
A short description of experiment [2]: cell viability in Huh7 cells, primary screen, cytotoxicity control for HCV replication inhibitor project, CellTiter-Glo luminescence, basal, 48 h (AID 1143).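 Note: Huh7 hepatoma cells carrying a hepatitis C replication reporter with no stimulus; test concentration not given here.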 As to conditions: Huh7 HCV replicon, higher = more signal, called active from +8 up or from −8 down.
Experiment [3] can be described thus: P. aeruginosa biofilm formation inhibitors, primary screen, PAO1 strain, BacTiter-Glo luminescence, LB-PBS (AID 1144). As to conditions: 12 h, higher = more signal.
Experiment [4] is described as follows: CREB reporter modulators without forskolin, primary screen, cell-based, PC12, CRE-LacZ reporter, unstimulated (AID 1145). To be noted: no forskolin, luminescence, 4.5 h, higher = more signal, called active from +8 up or from −8 down.
Experiment [5] in a line: CREB reporter modulators under forskolin, primary screen, cell-based, PC12, CRE-LacZ reporter, forskolin-stimulated (AID 1146).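 Note: PC12 cells with 6xCRE LacZ reporter stimulated by forskolin 10 µM; beta-galactosidase reporter signal reflecting CREB driven transcription.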 As to conditions: luminescence, 4.5 h, higher = more signal, called active from +8 up or from −8 down.
Experiment [6] deals with Streptavidin (Streptomyces avidinii) (UniProt P22629). Put plainly: streptavidin binders on small-molecule microarray, primary screen, artefact control for SMM compound annotation, biophysical, 635/667 nm fluorescence (AID 1147).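 Note: signal reflects streptavidin binding to arrayed compounds as a control protein.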 To be noted: streptavidin binding, higher = more signal.
The nature of experiment [7]: small-molecule binders of probe aInhba, primary screen, biochemical, small-molecule microarray, 635/667 nm fluorescence (AID 1148).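 Note: score merges 667nm spot fluorescence with signal-to-noise for antibody binding to printed compounds.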 As to conditions: higher = more signal.
The target of experiment [8] is Torsin-1A (Homo sapiens) (UniProt O14656). Put plainly: torsin A binders from cell lysate, primary screen, small-molecule microarray, wild-type, 635/667 nm (AID 1149). To be noted: COS7 hTOR1A-WT lysate, 635 nm fluorescence, higher = more signal.
Experiment [9] has the same target. Nature of the experiment: small-molecule binders of mutant TOR1A in lysate, primary screen, cell lysate, small-molecule microarray, COS7 lysate, 635/667 nm fluorescence (AID 1150).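 Note: score pools 667 nm emission and signal to noise measuring lysate protein binding.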 As to conditions: COS7 hTOR1A mutant lysate, 635 nm fluorescence, higher = more signal.
Experiment [10] relates to Sonic hedgehog protein (Shh). Put plainly: small-molecule binders of Shh protein, primary screen, biochemical, small-molecule microarray, 635/667 nm fluorescence (AID 1151).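 Note: Shh protein binding to compounds spotted on small-molecule microarray slides; score combines spot fluorescence intensity with signal-to-noise across triplicate slides.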 To be noted: small-molecule microarray binding, 635 nm fluorescence; higher = more signal.
Experiment [11] can be described thus: E. coli DRC41 culture turbidity changes, primary screen, E. coli filamentation inducer project, strain DRC41, OD650, 48 h (AID 1152).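 Note: E. coli MC1000 strain DRC41 lacking acrAB efflux pump and sulA.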 To be noted: E. coli DRC41 (acrAB sulA), higher = more signal, called active from +8 up or from −8 down.
The nature of experiment [12]: small-molecule binders of probe aLefty1, primary screen, biochemical, small-molecule microarray, 635/667 nm fluorescence (AID 1153).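 Note: score merges spot fluorescence with signal-to-noise ratio from the scanned slide images.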 As to conditions: higher = more signal.
The nature of experiment [13]: PSAC antagonists in infected red cells, primary screen, cell-based, P. falciparum Indochina, OD700, 1 h (AID 1154). As to conditions: P. falciparum Indochina infected RBC osmotic lysis, higher = more signal, called active from +8 up or from −8 down.
The nature of experiment [14]: PSAC antagonists in infected red cells, primary screen, cell-based, P. falciparum Indochina, OD700, 2 h (AID 1155).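 Note: lysis reports solute entry through the parasite surface anion channel PSAC; channel blockers reduce lysis of infected cells.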 As to conditions: P. falciparum Indochina infected erythrocytes, osmotic lysis OD700; higher = more signal, called active from +8 up or from −8 down.
The nature of experiment [15]: osmotic lysis modulators in infected erythrocytes, primary screen, PSAC antagonist project, cell-based, P. falciparum Indochina, OD700, 3 h (AID 1156). As to conditions: higher = more signal, called active from +8 up or from −8 down.
Experiment [16] can be described thus: PSAC antagonists in infected red cells, primary screen, cell-based, P. falciparum Indochina, OD700, 18 h (AID 1157). To be noted: P. falciparum Indochina infected erythrocytes, osmotic lysis OD700, 18 h; higher = more signal, called active from +8 up or from −8 down.
Experiment [17] is described as follows: modulators of S6 phosphorylation in cells, primary screen, cell-based, A549, cytoblot, luminescence, serum-stimulated (AID 1158).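 Note: serum-stimulated A549 lung adenocarcinoma cells; signal is phosphorylated S6 detected by cytoblot immunostaining with HRP secondary.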 As to conditions: A549 phospho-S6 cytoblot, 5 h, higher = more signal.
For experiment [18], the target named is NADPH oxidase 2 (Homo sapiens) (UniProt P04839). Nature of the experiment: NOX2-dependent H2O2 signal modulators, primary screen, NOX inhibitor project, cell-based, HEK293-NOX2, PMA-stimulated, Amplex Red fluorescence (AID 1159). Note: test concentration not given here. As to conditions: 45 min, higher = more signal, called active from +8 up or from −8 down.
In experiment [19] the target is NADPH oxidase 4 (Homo sapiens) (UniProt Q9NPH5). Nature of the experiment: NOX4-dependent H2O2 signal modulators, primary screen, NOX inhibitor project, cell-based, HEK293-NOX4, tetracycline-induced, Amplex Red fluorescence (AID 1160). As to conditions: 45 min, higher = more signal, called active from +8 up or from −8 down.
Experiment [20] has as its target NADPH oxidase 5 (Homo sapiens) (UniProt Q96PH1). Nature of the experiment: NOX5-dependent H2O2 signal modulators, primary screen, NOX inhibitor project, cell-based, HEK293-NOX5, Amplex Red fluorescence (AID 1161). As to conditions: HEK293-NOX5, ionomycin, 45 min, higher = more signal.

Calls of active or inactive are those of the source. Unless noted, the rule behind the calls is not given here.

Sequence of NADPH oxidase 5 (Homo sapiens) (Q96PH1 whole entry, looked up): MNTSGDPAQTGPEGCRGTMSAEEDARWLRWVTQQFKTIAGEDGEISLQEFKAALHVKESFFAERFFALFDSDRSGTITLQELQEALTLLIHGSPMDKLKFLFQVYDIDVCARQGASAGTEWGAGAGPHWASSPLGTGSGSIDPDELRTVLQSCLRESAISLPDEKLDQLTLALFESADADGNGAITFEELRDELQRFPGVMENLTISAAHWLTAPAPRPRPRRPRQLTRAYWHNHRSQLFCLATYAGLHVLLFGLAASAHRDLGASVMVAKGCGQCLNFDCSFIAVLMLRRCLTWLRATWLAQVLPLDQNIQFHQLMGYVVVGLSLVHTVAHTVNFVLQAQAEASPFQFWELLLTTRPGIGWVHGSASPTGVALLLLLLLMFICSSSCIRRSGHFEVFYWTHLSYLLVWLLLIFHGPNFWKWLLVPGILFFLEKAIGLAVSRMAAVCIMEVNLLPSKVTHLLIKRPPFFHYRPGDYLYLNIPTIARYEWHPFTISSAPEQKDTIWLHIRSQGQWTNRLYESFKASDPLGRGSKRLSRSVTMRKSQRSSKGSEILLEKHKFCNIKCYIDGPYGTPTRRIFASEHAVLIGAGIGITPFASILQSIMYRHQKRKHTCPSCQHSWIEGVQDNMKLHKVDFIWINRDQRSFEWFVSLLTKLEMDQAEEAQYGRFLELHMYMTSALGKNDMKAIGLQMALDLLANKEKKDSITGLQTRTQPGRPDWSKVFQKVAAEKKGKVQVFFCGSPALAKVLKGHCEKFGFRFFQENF
Sequence of Torsin-1A (Homo sapiens) (O14656 whole entry, looked up): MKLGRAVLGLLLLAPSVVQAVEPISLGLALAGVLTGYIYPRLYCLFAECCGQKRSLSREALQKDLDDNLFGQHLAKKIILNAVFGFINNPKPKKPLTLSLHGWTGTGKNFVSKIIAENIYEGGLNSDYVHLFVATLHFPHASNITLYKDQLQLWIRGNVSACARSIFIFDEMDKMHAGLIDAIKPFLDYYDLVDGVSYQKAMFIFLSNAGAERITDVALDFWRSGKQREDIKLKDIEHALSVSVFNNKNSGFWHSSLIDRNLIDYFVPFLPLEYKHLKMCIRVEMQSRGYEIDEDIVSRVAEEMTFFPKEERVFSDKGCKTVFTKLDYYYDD
Sequence of Streptavidin (Streptomyces avidinii) (P22629 whole entry, looked up): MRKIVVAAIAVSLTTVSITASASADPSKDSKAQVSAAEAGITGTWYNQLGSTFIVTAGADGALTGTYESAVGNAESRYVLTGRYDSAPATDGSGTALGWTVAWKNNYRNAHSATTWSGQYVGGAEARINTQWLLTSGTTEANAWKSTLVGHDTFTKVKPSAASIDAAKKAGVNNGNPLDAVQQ
Sequence of NADPH oxidase 4 (Homo sapiens) (Q9NPH5 whole entry, looked up): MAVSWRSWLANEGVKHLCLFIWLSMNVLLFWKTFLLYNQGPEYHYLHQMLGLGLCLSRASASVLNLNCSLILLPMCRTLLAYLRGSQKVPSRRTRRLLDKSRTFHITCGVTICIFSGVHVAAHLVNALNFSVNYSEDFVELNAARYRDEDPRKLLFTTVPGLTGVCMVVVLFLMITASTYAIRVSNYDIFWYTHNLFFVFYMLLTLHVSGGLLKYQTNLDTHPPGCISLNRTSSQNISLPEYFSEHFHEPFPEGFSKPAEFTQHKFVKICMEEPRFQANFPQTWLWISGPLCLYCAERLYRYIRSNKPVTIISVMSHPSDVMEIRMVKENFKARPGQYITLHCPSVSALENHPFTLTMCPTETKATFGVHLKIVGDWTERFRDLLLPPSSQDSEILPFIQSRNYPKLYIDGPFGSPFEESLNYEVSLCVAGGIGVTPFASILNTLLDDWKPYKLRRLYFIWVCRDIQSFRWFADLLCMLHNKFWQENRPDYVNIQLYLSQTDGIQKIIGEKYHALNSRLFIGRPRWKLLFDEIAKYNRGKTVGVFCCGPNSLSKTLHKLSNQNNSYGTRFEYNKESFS
Sequence of NADPH oxidase 2 (Homo sapiens) (P04839 whole entry, looked up): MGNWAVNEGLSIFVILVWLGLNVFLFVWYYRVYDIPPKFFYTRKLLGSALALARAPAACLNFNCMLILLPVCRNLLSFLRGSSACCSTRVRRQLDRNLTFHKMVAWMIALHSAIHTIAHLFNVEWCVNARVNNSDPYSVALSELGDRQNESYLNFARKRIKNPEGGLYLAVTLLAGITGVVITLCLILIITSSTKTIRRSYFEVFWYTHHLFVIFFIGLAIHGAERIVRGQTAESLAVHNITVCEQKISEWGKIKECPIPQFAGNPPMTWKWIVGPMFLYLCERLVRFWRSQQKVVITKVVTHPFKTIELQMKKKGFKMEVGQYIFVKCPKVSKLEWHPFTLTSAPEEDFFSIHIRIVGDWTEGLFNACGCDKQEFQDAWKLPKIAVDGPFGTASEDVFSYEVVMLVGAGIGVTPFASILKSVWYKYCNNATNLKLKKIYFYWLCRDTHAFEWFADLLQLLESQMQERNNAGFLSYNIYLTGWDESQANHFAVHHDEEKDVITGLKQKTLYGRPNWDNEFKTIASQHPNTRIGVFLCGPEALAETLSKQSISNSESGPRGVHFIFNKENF

On to `COCC(=C=CC[C@H](O)c1ccc(OCCO)cc1)CCO`, for which the composite z-score in experiment [1] is 0.0048; in experiment [6], -0.407; in experiment [7], 0.138; in the experiment with Torsin-1A (Homo sapiens) [8], 1.91; in the experiment with Torsin-1A (Homo sapiens) [9], 0.911; in experiment [10], 1.96. In experiment [12], this compound gave a composite z-score of 0.0774. Further, the z-score in experiment [2] was 0.287 (inactive); in experiment [3] it was 0.163 (inactive); in experiment [4], 2.44 (inactive); in [5] it was -0.419 (inactive); in experiment [11], 0.367 (inactive); in [13], 9.25 (active). Also, the z-score was 1.02 (inactive) in [14]; 0.934 (inactive) in [15]; 0.381 (inactive) in experiment [16]; -0.439 in experiment [17]; 1.03 (inactive) in experiment [18]; 0.57 (inactive) in experiment [19]. In addition, the z-score in experiment [20] was -0.704.

In the case of `CCCC=C(CCC)[C@@H](NC(=O)C(C)(C)C)c1ccc(C(=O)OC)cc1`, the composite z-score in [1] is 0.0146; in experiment [6], 1.69; in [7], 0.127; with Torsin-1A (Homo sapiens) [8], -0.0649; with Torsin-1A (Homo sapiens) [9], 0.123; in experiment [10], -0.824. The compound also yielded a composite z-score in experiment [12] of 0.666. Also, the z-score in experiment [2] is -2.97 (inactive); in experiment [3] it was -0.168 (inactive); in [4], -0.379 (inactive); in experiment [5] it was -0.744 (inactive); in [11], -1.31 (inactive); in experiment [13], 0.494 (inactive). In addition, the z-score was 0.889 (inactive) in [14]; -1.28 (inactive) in experiment [15]; 1.21 (inactive) in [16]; 0.0791 in experiment [17]; -0.129 (inactive) in experiment [18]; 0.624 (inactive) in [19]. For the same compound, the z-score in [20] turned out to be 2.5.

For the compound `COc1ccc([Si](C)(C)[C@@H]2[C@@H](CC(=O)N3Cc4ccccc4C[C@H]3CO)O[C@]3(C(=O)N(Cc4ccc(N5C(=O)c6cccc7cccc5c67)cc4)c4ccccc43)[C@H]2C)cc1`, the composite z-score in experiment [1] worked out at 0.453; in experiment [6] it was 0.29; in experiment [7], 0.0319; with Torsin-1A (Homo sapiens) [8] it was 0.645; in the experiment with Torsin-1A (Homo sapiens) [9] it was 0.592; in [10], 1.69. Further, in experiment [12], the composite z-score is 0.0391. Moreover, the z-score in experiment [2] is -2.28 (inactive); in experiment [3], -0.334 (inactive); in [4], 2.34 (inactive); in experiment [5] it was 0.972 (inactive); in experiment [11], -0.967 (inactive); in experiment [13], 3.62 (inactive). Besides, the z-score is 1.49 (inactive) in experiment [14]; -0.149 (inactive) in experiment [15]; 0.694 (inactive) in experiment [16]; -0.297 in [17]; 0.878 (inactive) in experiment [18]; 0.929 (inactive) in [19]. In [20], this compound showed a z-score of 2.03.

As to `CC(C)[Si]1(C(C)C)OCc2cc(C3CC3)nc(-c3ccc(Oc4ccccc4)cc3)c21`, the composite z-score in experiment [1] was -0.223; in experiment [6] it was -0.502; in experiment [7], -0.0604; in the experiment with Torsin-1A (Homo sapiens) [8], 0.726; with Torsin-1A (Homo sapiens) [9], -1.07; in experiment [10], -0.241. In experiment [12], this compound returned a composite z-score of -0.284. Further, the z-score in [2] is -1.03 (inactive); in [3], -0.823 (inactive); in experiment [4] it was -0.113 (inactive); in [5] it was 0.0211 (inactive); in experiment [11] it was -0.367 (inactive); in [13], 2.58 (inactive). The z-score was 1.8 (inactive) in experiment [14]; 0.508 (inactive) in [15]; 1.29 (inactive) in [16]; -0.389 in [17]; 1.11 (inactive) in experiment [18]; 0.344 (inactive) in experiment [19]. The compound also showed a z-score in experiment [20] of 0.322.

For the compound `CC[C@@H]1O[Si](C(C)C)(C(C)C)c2c1cc(-c1cc(C)c(OC)c(C)c1)nc2-c1ccc(Oc2ccccc2)cc1`, the composite z-score in [1] was -0.216; in experiment [6], -0.21; in [7] it was -0.231; with Torsin-1A (Homo sapiens) [8], -0.851; in the experiment with Torsin-1A (Homo sapiens) [9], -0.542; in experiment [10], 0.305. The compound also returned a composite z-score in experiment [12] of 0.0101. Moreover, the z-score in experiment [2] was 0.0485 (inactive); in [3] it was -0.523 (inactive); in [4], -0.491 (inactive); in [5] it was 0.316 (inactive); in experiment [11], -0.109 (inactive); in experiment [13], -0.261 (inactive). For the same compound, the z-score in experiment [14] is 0.26 (inactive); in experiment [15], 0.827 (inactive); in experiment [16], 0.311 (inactive); in experiment [17] it was 0.189; in [18], -1.36 (inactive); in experiment [19], -0.672 (inactive). In experiment [20], this compound showed a z-score of -2.04.
